This is a sample that favours compounds with a hit; in the whole collection about 0.41% have one here.
GLA inh pH 4.5 – blocks human alpha-galactosidase A at pH 4.5; purified enzyme, 4-MU-alpha-Gal fluorescence, pH 4.5; activity change, negative = inhibition, % at 105 µM; 230,000 tested, under 10 active
GAA spleen mod – inhibitors or activators of human alpha-glucosidase in spleen homogenate; P10253; human spleen homogenate, 4-MU-alpha-glucoside fluorescence; Potency, µM (titrated, usually from 79.9 µM), actives largely listed as inhibitors; hit rate 0.006% among 240,000
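AC50 values come from Hill-equation fits of concentration-response data, normalized to no-enzyme and full-activity controls. Enzyme source: 1 ug human spleen homogenate; 1 mM fluorogenic 4-MU glucoside, pH 5.0 citrate buffer, 37 C, 40 min.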
GLA spleen mod – alpha-galactosidase A (human) modulation; P06280; human spleen homogenate, 4MU-alpha-Gal fluorescence, 40 min; Potency, µM (highest dose often 80 µM), hits mostly inhibitors; hit rate 0.008% among 240,000; AID 2107
Target sequence (P06280 32-429 limits assumed): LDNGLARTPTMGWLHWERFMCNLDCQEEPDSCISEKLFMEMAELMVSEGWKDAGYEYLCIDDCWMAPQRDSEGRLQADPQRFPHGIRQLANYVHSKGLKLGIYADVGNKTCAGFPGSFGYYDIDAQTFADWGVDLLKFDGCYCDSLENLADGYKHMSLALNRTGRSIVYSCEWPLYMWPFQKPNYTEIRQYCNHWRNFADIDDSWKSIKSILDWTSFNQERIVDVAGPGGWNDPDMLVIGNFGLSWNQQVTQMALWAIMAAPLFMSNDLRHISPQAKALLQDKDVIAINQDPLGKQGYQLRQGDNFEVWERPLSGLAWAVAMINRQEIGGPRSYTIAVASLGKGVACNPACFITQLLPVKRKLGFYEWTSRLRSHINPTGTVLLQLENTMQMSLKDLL
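Spleen homogenate 1 ug + cpd (titration) + 4-MU-alpha-D-galactopyranoside 1 mM; 37C 40 min; 50 mM citrate/phosphate pH 5.0, 0.01% Tween-20; stop pH 10; fluorescence 365/440; AC50 via Hill.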
GAA inhib – inhibitors of human lysosomal alpha-glucosidase; P10253; purified human GAA, 4-MU-alpha-glucoside fluorescence; Potency, µM (titrated, usually from 76.9 µM), actives largely listed as inhibitors; hit rate 0.005% among 200,000; AID 1466
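qHTS format, compound range up to 77 uM. Human lysosomal enzyme at 4 nM, 400 uM 4-MU glucoside substrate, pH 5.0, 20 min room temperature; fluorescence after alkaline stop gives activity normalized to controls.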
N370S GC – inhibits or activates N370S mutant glucocerebrosidase; AID 2101; Potency, µM (top dose mostly 59.4 µM), actives largely listed as inhibitors; P04062; hit rate 0.092% among 330,000; N370S GC spleen homogenate, 4MU-glucoside fluorescence
GAA glycogen mod – inhibitors or activators of human alpha-glucosidase glycogen cleavage; recombinant GAA, glycogen substrate, Amplex Red glucose oxidase fluorescence; Potency, µM (series often up to 76.4 µM), most hits filed as inhibitors; P10253; hit rate 0.38% among 300,000;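 also: the screen sought inhibitors and activators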
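Natural-substrate format: glycogen cleavage by 4 nM human enzyme, glucose read by Amplex Red coupling (Ex 573, Em 610 nm). Normalized to enzyme and no-enzyme controls.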
A number is an active result; . = inactive; ? = inconclusive; / = not tested or not shown; ! = a repeat was not active; [ ] = another dose, or the depositor's remark. Calls follow the shape of the dose curve; as a rule, active = well fitted curve in the direction sought with a large enough effect; inconclusive = small, poorly fitted or top-dose-only effect, or another doubt; inactive = no such curve, though single readings can be large; an effect the other way counts as inactive or inconclusive.

SMILES | GLA inh pH 4.5 | GAA spleen mod | GLA spleen mod | GAA inhib | N370S GC | GAA glycogen mod
COc1ccc(O)c(-c2c(-c3ccc(Cl)cc3)n[nH]c2C)c1 | . | . | . | . | . | 10µM
CCOc1ccc(N2C(=O)CC(N3CCc4ccccc43)C2=O)cc1 (configuration not stated) | . | . | . | . | .[12.8 µM] | 14µM
O=C(CCCn1c(SCC(=O)c2ccc(O)c(O)c2)nc2ccccc2c1=O)NCC1CCCO1 (configuration not stated) | . | . | . | . | . | 5.58µM
Cc1c(NC(C)c2cc(Cl)ccc2O)c(=O)n(-c2ccccc2)n1C (configuration not stated) | . | . | . | . | .[12.8 µM] | 11.2µM
COC(=O)c1[nH]c2cc(OC)c(OC)cc2c1NC(=O)Oc1ccccc1 | . | . | . | ? | . | 35µM
C#CCOCCOCCOCCNc1nc(N2CCN(C(=O)CCCCCCCCCCNC(=O)[C@H](CCCCN)n3cc(C[C@@H](C)CC)nn3)CC2)nc(N2CCN(C(=O)CCCCCCCCCCNC(=O)[C@@H]([C@H](C)O)n3cc(C)nn3)CC2)n1 | / | / | / | / | 11µM | /
CCOC(=O)c1ccc(N2C(=O)c3[nH]nc(-c4ccccc4)c3C2c2ccc(CC)cc2)cc1 (configuration not stated) | / | / | / | / | / | .
O=C(NC(NC(=S)Nc1ccc(F)c([N+](=O)[O-])c1)C(Cl)(Cl)Cl)C(c1ccccc1)c1ccccc1 (configuration not stated) | / | . | . | / | . | /
COc1cccc(NC(=O)Cn2cc(S(=O)(=O)Cc3ccccc3F)c3ccccc32)c1 | / | / | / | / | / | .
CCOc1ccc(Nc2nc(Cc3nnc(SCC(=O)NC4CCCCC4)n3C)cs2)cc1 | . | . | . | . | . | ?
CC(C)Cn1nc(NC(=O)c2cccc(Cl)c2)c2cc3ccccc3nc21 | / | / | / | / | / | .
Cc1ccc2occ(/C=N/NC(=O)c3ccc(O)cc3)c(=O)c2c1 | / | / | / | / | . | .
CC(=O)N1CCN(c2ccc(NCc3ccc4c(c3)OCO4)cc2)CC1 | . | . | . | . | . | 22µM
O=C(O)c1ccc(-c2nc(-c3ccc(Cl)c(Cl)c3)cs2)cc1 | . | . | . | . | . | .
C[C@@H]1CN2[C@H](c3ccc(Br)cc3)[C@H](C)CC[C@H]2C(=O)O1 | / | .[17.4 µM] | .[17.5 µM] | / | .[12.8 µM] | /
O=C(O)c1cc(NCc2ccc3c(c2)OCO3)ccc1N1CCOCC1 | . | . | . | . | . | 4.97µM
COCCNc1c(-c2ccc(OC)cc2)nc2ccc(Cl)cn12 | . | . | . | . | . | 4.97µM
CC(=O)Nc1ccc(S(=O)(=O)Nc2nc3ccccc3nc2Nc2ccc(O)cc2)cc1 | . | . | . | / | . | 18µM
CCCN(c1ccccc1CC)S(=O)(=O)c1ccc2c(c1)CC(C)N2C(=O)C1CC1 (configuration not stated) | / | / | / | / | / | .
O=c1c2ccccc2nc(COc2ccccc2)n1/N=C/c1ccc(O)c(O)c1 | . | . | . | / | . | 16µM
COc1ccc(CNc2nc(-c3ccoc3)nc3ccccc23)c(OC)c1 | . | . | . | / | 14µM | /
O=C1CCN(CCc2ccccc2)CCN1C(CSc1ccc(Br)cc1)c1ccccc1 (configuration not stated) | / | . | . | / | . | /
Cc1ccc(NC(=S)NNC(=O)c2cn(C)nc2C)cc1 | . | . | . | . | . | 28µM
CN(C)c1ccc2c(-c3ccccc3)c3ccc(=[N+](C)C)cc-3oc2c1 | / | . | . | / | . | /
COc1cc(N(C)C)cc(CN(C)CCc2ccc([N+](=O)[O-])cc2)c1O | / | . | . | / | . | /
SMILES | GLA inh pH 4.5 | GAA spleen mod | GLA spleen mod | GAA inhib | N370S GC | GAA glycogen mod
Cc1ccc(NCc2n[nH]c(=S)n2-c2cccc(Cl)c2)cc1 | . | . | . | . | . | ?
CCCC[C@]12Cc3cc(C#N)ccc3C(O1)c1c(cc(-c3ccccc3)oc1=O)O2 | / | / | / | / | .[12.8 µM] | .[15.3 µM]
CCCCn1c(SCC(=O)c2ccc(O)c(O)c2)nc2ccsc2c1=O | . | . | . | . | . | 28.2µM
CCN=c1scc(C)n1/N=C/c1cc(Br)c(O)c(Br)c1 | . | . | . | . | . | .
Cc1cc(SCC(=O)c2ccc(O)c(O)c2)nc2ccccc12 | . | . | . | . | . | 4.4µM
COc1cccc(C2CC(=O)Nc3c2c(=O)[nH]c2nc4ccccc4n32)c1 (configuration not stated) | / | / | / | / | / | 40µM

Screening results as filed in PubChem.
